Among all 3,300 compounds or so, about 20 (0.6%) were called active.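 The calls were made as follows: active = growth inhibition above 90%, meaning viable cell count cut by more than 90% versus vehicle controls; inactive = growth inhibition below 90%.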 Shown is part of a subset that was picked to be rich in actives.
Test: HT29 colon tumor cell growth inhibition, primary screen, imaging, high content imaging, 72 h, CellTiter-Glo (AID 772);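 as to condensed nuclei: condensed means nuclear area below control median minus 1.5 SD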
Details: HCS imaging cell count, at 10 µM, stronger effect = higher value; for condensed nuclei: measured here: percent cells with condensed nuclei
[1] = measured here: ATP CellTiter-Glo viability

Compound | growth inhibition | growth inhibition [1] | condensed nuclei
COc1ccc(C2SCC(=O)Nc3c2c(=O)[nH]n3C2CCCCC2)cc1 (stereo not given) | 1.43% (inactive) | -9.94% | 12.4%
COCC(C)OC(=O)c1c(N)n(Cc2ccco2)c2nc3ccccc3nc12 (stereo not given) | 44.2% (inactive) | 19.7% | 1.26%
CC(C)(C)OC(=O)c1c(N)n(Cc2ccco2)c2nc3ccccc3nc12 | 44.5% (inactive) | 20.9% | 4.1%
CCN(CC)CCCNC(=O)c1c(O)c2ccccc2n(Cc2ccccc2)c1=O | 84.5% (inactive) | 95.7% | 16%
CCCCOCCCn1c(N)c(C(=O)OCCOC)c2nc3ccccc3nc21 | 95.3% (active) | 57.5% | 17.2%
CCCCn1c(O)c(C=NCCN2CCCCC2)c(=O)[nH]c1=O | 4.76% (inactive) | -24.2% | 0.91%
COCCOC(=O)c1c(N)n(Cc2ccco2)c2nc3ccccc3nc12 | -33.9% (inactive) | -49.5% | 3.83%
Clc1ccc(CSC(Cn2ccnc2)c2ccc(Cl)cc2Cl)cc1 (stereo not given) | 57.5% (inactive) | 71.7% | 13.6%
CCCCOCCCn1c(N)c(C(=O)OC(C)COC)c2nc3ccccc3nc21 (stereo not given) | 91.4% (active) | 77.2% | 11%
CC(C)OC(=O)c1c(N)n(Cc2ccco2)c2nc3ccccc3nc12 | 31.4% (inactive) | -17.3% | 3.52%

— PubChem BioAssay AID772 (SRMLSC, 2007)
